Results as given in PMC4336329 (PLoS ONE, 2015).
Hit rate of the full screen: of about 310,000 compounds, about 14,000 (4.5%) showed an effect of 50% or more. The effect is printed as a negative number. Shown is part of a subset that was picked to be rich in strong results.

target: human ether-à-go-go-related gene (hERG) potassium channel (human, UniProt Q12809); experiment: primary screen, population patch clamp on CHO cells stably expressing hERG; higher = less effect of the substance
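Also: peak tail current of the secondary pulse compared with the same well before compound.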

human ether-à-go-go-related gene (hERG) potassium channel, sequence (Q12809 whole entry, looked up): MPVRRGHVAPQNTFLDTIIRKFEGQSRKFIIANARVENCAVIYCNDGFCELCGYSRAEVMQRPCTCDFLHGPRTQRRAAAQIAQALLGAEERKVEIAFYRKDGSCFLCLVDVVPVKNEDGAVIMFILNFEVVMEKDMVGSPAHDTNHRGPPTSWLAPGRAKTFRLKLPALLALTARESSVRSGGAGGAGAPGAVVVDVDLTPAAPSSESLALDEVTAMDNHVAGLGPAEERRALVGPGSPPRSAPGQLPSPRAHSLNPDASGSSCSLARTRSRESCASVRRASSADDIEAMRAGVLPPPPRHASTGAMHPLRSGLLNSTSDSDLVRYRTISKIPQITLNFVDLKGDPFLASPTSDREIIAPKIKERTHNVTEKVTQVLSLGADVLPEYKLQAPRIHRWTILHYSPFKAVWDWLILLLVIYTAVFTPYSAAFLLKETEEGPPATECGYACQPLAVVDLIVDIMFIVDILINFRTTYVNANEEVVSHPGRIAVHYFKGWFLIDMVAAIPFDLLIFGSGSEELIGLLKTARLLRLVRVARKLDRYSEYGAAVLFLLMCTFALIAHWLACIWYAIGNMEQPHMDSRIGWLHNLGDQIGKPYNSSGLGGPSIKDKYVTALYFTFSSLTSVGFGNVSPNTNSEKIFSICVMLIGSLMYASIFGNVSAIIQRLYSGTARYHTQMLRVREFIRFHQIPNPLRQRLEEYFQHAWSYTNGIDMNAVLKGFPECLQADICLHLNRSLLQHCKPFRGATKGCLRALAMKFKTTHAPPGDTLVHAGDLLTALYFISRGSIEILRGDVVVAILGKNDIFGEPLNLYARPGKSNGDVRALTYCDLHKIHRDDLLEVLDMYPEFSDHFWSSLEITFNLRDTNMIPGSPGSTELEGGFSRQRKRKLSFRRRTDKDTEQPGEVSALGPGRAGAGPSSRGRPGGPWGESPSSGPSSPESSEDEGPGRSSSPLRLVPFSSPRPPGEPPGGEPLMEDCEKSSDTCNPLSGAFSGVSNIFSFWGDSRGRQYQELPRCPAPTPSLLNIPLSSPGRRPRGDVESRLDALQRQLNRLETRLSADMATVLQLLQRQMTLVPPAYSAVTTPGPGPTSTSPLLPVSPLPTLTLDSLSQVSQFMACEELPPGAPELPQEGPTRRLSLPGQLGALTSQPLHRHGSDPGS

Compound	hERG current change (%, negative = inhibition) at 10uM [%]
Cc1ccc(CN2C(=O)CCC2C(=O)NCCN2CCOCC2)cc1 (stereo not shown)	3.18
COc1cc(C(=O)OCC(=O)NCc2ccc(F)cc2)ccc1OCC(C)C	21.1
Cc1ccccc1NCC(=O)N/N=C/c1c(C)c(C(=O)c2ccc(Cl)cc2)n2ccccc12	-4.11
CCOc1ccc(CN2CCC(C(=O)N3CCN(c4ccccc4F)CC3)CC2)cc1OC.O=C(O)C(=O)O	-64.8
CCN(CC)C(=O)c1cc2cc([N+](=O)[O-])ccc2s1	-55.5
CCOC(=O)c1nnn(-c2nonc2N)c1COc1c(C=O)cccc1OC	-6.2
CN1CCN(CC(O)COC(c2ccc(Cl)cc2)c2ccc(Cl)cc2)CC1.Cl (stereo not shown)	-69.3
COc1ccc(OC)c(S(=O)(=O)N2CCCC(C(=O)NCc3ccco3)C2)c1 (stereo not shown)	-5.29
C/C(=N\NC(=O)c1ccc(CSc2nncn2C)cc1)c1ccc(C#N)cc1	-26
COCCNC(=S)NN(c1ccccc1)c1ccccc1	-1.18
C=CS(=O)(=O)c1ccc(Oc2ccc(S(=O)(=O)C=C)cc2)cc1	-64.3
O=C(NC1CCCCC1)c1ccc(S(=O)(=O)NCc2cccnc2)cc1	5.88
CCn1c(CNC(=O)Cc2ccc(OC)cc2)nnc1SCC(=O)Nc1nccs1	-5.75
CC1CCCCN1C(=O)CCc1nnc(Cc2c[nH]c3ccccc23)o1 (stereo not shown)	4.94
CCOC(=O)c1c(-c2ccccc2)csc1NC(=O)c1cc(S(=O)(=O)N2CCOCC2)ccc1C	2.23
CCn1c(-c2cc(OC)c(OC)c(OC)c2)n[nH]c1=S	12.1
COc1ccc(C(CNC(=O)c2ccccc2C)N2CCCC2)cc1 (stereo not shown)	-16.2
N#CC(C(=O)OC1CCCCC1)c1nc2ccccc2nc1N1CCOCC1 (stereo not shown)	-36.8
COc1ccc(C(=O)CSc2nnc(CN3CCCCC3)n2-c2ccc(F)cc2)cc1	-57.7
CCOC(=O)C1CCN(C(=O)Nc2ccc3c(c2)nc(C)n3C)CC1	0.694
CN(C)CCn1c2c(c(SCC(=O)N3CCc4ccccc43)nc1=O)CCCC2	-44.7
CCCCn1c(N)c(N(CC(C)C)C(=O)CN2C(=O)c3ccccc3C2=O)c(=O)[nH]c1=O	-7.79
Cc1ccc(C)c(N2CCN(c3ncccc3[N+](=O)[O-])CC2)c1	2.42
CC(C)C1N=C2c3ccccc3N=C(SCC#N)N2C1=O (stereo not shown)	5.14
COc1cc(SC)ccc1C(=O)OCC(=O)NC1CC1	7.53
